# The source made the active and inactive calls. Cut-off read from the data, not from the text of the source: active = activation above about 85%; inactive = the rest.
# Molecular target: Peroxisome proliferator-activated receptor gamma (Homo sapiens) (UniProt P37231)
# Assay: partial agonism at human PPARgamma receptor – cell-based, luciferase reporter, luminescence, primary screen (AID 504452);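 note: Cos-1 cells carrying PPARgamma and a response element luciferase reporter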
# Details: cell-based PPARg luciferase reporter, at 5 µM, stronger effect = higher value; activation (% of full agonist control): measured here: relative to full agonist control
# Peroxisome proliferator-activated receptor gamma (Homo sapiens), sequence (P37231 whole entry, looked up): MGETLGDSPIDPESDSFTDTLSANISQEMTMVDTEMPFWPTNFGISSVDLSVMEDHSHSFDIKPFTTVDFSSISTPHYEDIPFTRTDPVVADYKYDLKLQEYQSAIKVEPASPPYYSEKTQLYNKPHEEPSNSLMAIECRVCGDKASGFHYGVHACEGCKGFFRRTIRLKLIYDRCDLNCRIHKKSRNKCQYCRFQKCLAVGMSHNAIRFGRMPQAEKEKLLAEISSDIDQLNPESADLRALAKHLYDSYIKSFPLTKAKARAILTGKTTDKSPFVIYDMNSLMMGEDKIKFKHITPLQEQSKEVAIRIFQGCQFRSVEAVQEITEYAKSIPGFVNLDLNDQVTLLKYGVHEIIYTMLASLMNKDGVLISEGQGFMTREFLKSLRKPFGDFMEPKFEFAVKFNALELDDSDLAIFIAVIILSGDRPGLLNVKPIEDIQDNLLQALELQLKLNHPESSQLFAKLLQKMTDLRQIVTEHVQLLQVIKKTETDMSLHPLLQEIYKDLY
SMILES,activation (% of full agonist control) [%],activation (% of partial agonist control)
COc1cc(CN2CCCC(N3CCN(c4ccc(F)cc4)CC3)C2)ccc1F (centres undefined),31.2,69% (inactive)
CN1CCN(S(=O)(=O)c2ccc(Sc3nc4ccccc4[nH]3)c3nsnc23)CC1,43.8,96.9% (active)
O=C(NC(Cc1ccccc1)C(=O)O)/C(=C/c1cccc([N+](=O)[O-])c1)NC(=O)c1ccco1 (centres undefined),41.5,91.8% (active)
O=C(NCCCn1ccnc1)C(=O)NCC(c1cccnc1)N1CCN(c2ccc(F)cc2)CC1 (centres undefined),31.2,69% (inactive)
O=C(Cn1c(=O)c(=O)n(Cc2ccccc2)c2ccc(Cl)cc21)Nc1cc(F)ccc1F,28.4,62.9% (inactive)
CN(C)c1ccc(C(CNS(=O)(=O)c2cccc([N+](=O)[O-])c2)N2CCOCC2)cc1 (centres undefined),31.9,70.6% (inactive)
O=C(O)c1ccc(N2C(=O)CC(SC(=Nc3ccccc3)Nc3ccccc3)C2=O)cc1 (centres undefined),38.3,84.7% (inactive)
CN(CCNC(=O)C1CCCN(c2ncnc3c2nc2n3CCCCC2)C1)Cc1ccccc1 (centres undefined),49,109% (active)
CC(=O)Nc1cccc(-n2c(=O)n(Cc3ccccc3)c(=O)c3[nH]cnc32)c1,36.6,81.1% (inactive)
O=C(NCc1ccccc1F)C(=O)NCC1CCCN1S(=O)(=O)c1ccccc1 (centres undefined),16.1,35.6% (inactive)
Cc1ccc2nc(N3C(=O)C(O)=C(C(=O)c4ccc(C)o4)C3c3ccco3)sc2c1 (centres undefined),45.8,101% (active)
Cc1[nH][nH]c(=O)c1C(c1c(C)[nH][nH]c1=O)c1cn(Cc2cccc3ccccc23)c2ccccc12,37.6,83.3% (inactive)
COc1cccc(C2CC(=O)N3CN(c4ccccc4F)CSC3=C2C#N)c1 (centres undefined),31.6,69.9% (inactive)
CCOc1cccc(C2C(C(=O)c3ccco3)=C(O)C(=O)N2c2nnc(C)s2)c1 (centres undefined),31.8,70.4% (inactive)
COC(=O)c1cc(C(=O)N2CCN(c3cccc(Cl)c3)CC2)cc([N+](=O)[O-])c1,27,59.7% (inactive)
Cc1cc(C)c2nc(N3C(=O)C(O)=C(C(=O)c4ccco4)C3c3ccc(O)cc3)sc2c1 (centres undefined),40.2,89.1% (active)
COc1cccc(Cn2nc3c4cc(F)ccc4n(Cc4ccc(F)cc4)cc-3c2=O)c1,38.8,85.9% (active)
O=C(c1cccc(N2C(=O)C3C4C=CC(C4)C3C2=O)c1)N1CCN(c2ccccc2Cl)CC1 (centres undefined),41.1,91% (active)
NC(=O)C1CCCN(Cc2c(C(=O)N3CCc4ccccc4C3)nc3ccc(Cl)cn23)C1 (centres undefined),30.2,66.9% (inactive)
N#C/C(=C\c1ccc(OCCN2CCOCC2)cc1)C(=O)Nc1ccc(S(N)(=O)=O)cc1,36.8,81.4% (inactive)
CCOc1cc(N2CCOCC2)c(OCC)cc1NC(=O)c1ccc2ccccc2n1,46.5,103% (active)
COC(=O)C1=CN(Cc2ccccc2)C=C(C(=O)OC)C1c1ccc(OC)c(OC)c1,25.9,57.3% (inactive)
COc1ccc(-c2cc(C(=O)NC(C)c3ccccn3)c3ccccc3n2)cc1OC (centres undefined),40.7,90.2% (active)
O=C(CCCCCNC(=O)N1CCn2c1nc1ccccc12)N[C@H](Cc1ccccc1)C(=O)O,27.3,60.5% (inactive)

SMILES,activation (% of full agonist control) [%],activation (% of partial agonist control)
COc1ccc(N2C(=O)C(CN3CCN(C)CC3)C2c2ccccc2)cc1 (centres undefined),31.9,70.6% (inactive)
Nc1ccccc1SC1CC(=O)N(c2ccc3c(c2)OCO3)C1=O (centres undefined),34.5,76.4% (inactive)
COc1ccccc1N1C(=O)C2C(c3ccccc3F)NN(C(=O)c3ccc(C)cc3)C2C1=O (centres undefined),26.8,59.4% (inactive)
O=C(NCC(c1ccco1)N1CCc2ccccc2C1)c1cccc(F)c1 (centres undefined),33.4,74% (inactive)
CCn1cc(C(=O)N2CCN(c3ccc(OC)cc3)CC2)c2cc(OC)c(OC)cc2c1=O,27.6,61% (inactive)
Cc1ccc(-c2nnc(Nc3ccc(O)cc3)c3ccccc23)cc1S(=O)(=O)NCCO,41.1,91% (active)
Cn1cc(CNCc2cn[nH]c2-c2ccc(F)cc2)c(-c2ccc3c(c2)OCCO3)n1,29.7,65.8% (inactive)
CCOc1cccc(/C(O)=C2/C(=O)C(=O)N(Cc3ccco3)C2c2ccncc2)c1 (centres undefined),41.1,91% (active)
COc1ccc(CN(C)C(=O)[C@H](Cc2ccccc2)NC(=O)c2ccco2)c(OC)c1,32.8,72.7% (inactive)
O=C1C(=O)N(Cc2cccnc2)C(c2cccc(F)c2)/C1=C(/O)c1ccc2c(c1)OCO2 (centres undefined),35.2,77.9% (inactive)
O=C(N[C@@H]1CCC(=O)N(CC[C@H](Oc2ccccc2)c2ccccc2)CC1)OCc1ccccc1,28.1,62.1% (inactive)
O=C(Cc1cccs1)N1CCCC(c2nc3c(nnn3Cc3ccc(F)cc3)c(=O)[nH]2)C1 (centres undefined),32.7,72.5% (inactive)
O=c1c2cn(Cc3ccc(F)cc3)c3ccccc3c-2nn1Cc1ccc(F)cc1,40.3,89.3% (active)
O=C(c1cccc(S(=O)(=O)Nc2ccccc2Cl)c1)N1CCN(c2ccccc2O)CC1,28.5,63.2% (inactive)
O=C(O)CCC(=O)N1CCc2cc(S(=O)(=O)NCCc3ccc(Cl)cc3)ccc21,35.9,79.6% (inactive)
O=C(Nc1c(C(=O)Nc2ccc3c(c2)OCCO3)cnn1-c1ccccc1Cl)c1ccco1,47.5,105% (active)
COc1ccc(C2CC(=O)N3CN(c4ccccc4F)CSC3=C2C#N)cc1OC (centres undefined),29.2,64.7% (inactive)
Cc1cccc(N2CCN(C(=O)c3cccc(N4C(=O)C5CC=CC(C)C5C4=O)c3)CC2)c1C (centres undefined),16.4,36.3% (inactive)
CCOC(=O)N1CCN(C(=O)c2ccc(S(=O)(=O)c3ccc(C)cc3)c(NC(C)=O)c2)CC1,37.2,82.4% (inactive)
Cc1ccc2nc(N3C(=O)C(O)=C(C(=O)c4ccco4)C3c3ccc(O)cc3)sc2c1 (centres undefined),40.9,90.5% (active)
O=C(CN(c1ccc(F)cc1)S(=O)(=O)c1ccccc1)NC1CC2CCC1C2 (centres undefined),24.2,53.5% (inactive)
O=C1C(=O)N(CC2CCCO2)C(c2ccco2)/C1=C(/O)c1ccc(F)cc1 (centres undefined),15,33.1% (inactive)
CCOc1cc(C2C(C(=O)OC)=CN(Cc3ccc(Cl)cc3)C=C2C(=O)OC)ccc1O,37.6,83.2% (inactive)
Cc1cc(C(=O)CN2C(=O)C(=O)N(Cc3ccccc3)C2=O)c(C)n1-c1ccc2c(c1)OCCO2,40.4,89.5% (active)

SMILES,activation (% of full agonist control) [%],activation (% of partial agonist control)
Cc1nn(Cc2cccc(C(=O)Nc3ccn(Cc4ccccc4F)n3)c2)c(C)c1[N+](=O)[O-],32.8,72.6% (inactive)
O=C(Nc1ccccc1Cl)C(=O)c1cn(CC(=O)N2CCOCC2)c2ccccc12,50.5,112% (active)
COc1ccccc1NC(=O)C(=O)c1cn(CC(=O)N2CCOCC2)c2ccccc12,42.3,93.5% (active)
Cc1cc(C)c2nc(N3C(=O)C(O)=C(C(=O)c4ccco4)C3c3cccc(O)c3)sc2c1 (centres undefined),29,64.1% (inactive)
O=C(c1ccccc1)c1ccc(NCCCn2ccnc2)c([N+](=O)[O-])c1,26.9,59.6% (inactive)
O=C(CSc1nc(=O)n(CCCN2CCOCC2)c2c1CCC2)Nc1cccc(F)c1,40.3,89.3% (active)
COc1ccc(N2CCN(C(=O)CNC(=O)Cn3c(C)cc4ccccc4c3=O)CC2)cc1,33.3,73.7% (inactive)
O=C(Cn1c(=O)c(=O)n(Cc2ccccc2)c2ccc(Cl)cc21)Nc1cccc(F)c1,25.4,56.2% (inactive)
COc1ccc2nc(N3C(=O)C(O)=C(C(=O)c4ccco4)C3c3ccc(C)o3)sc2c1 (centres undefined),41.1,91.1% (active)
CCOc1ccc(C2c3[nH]c4ccccc4c3CCN2Cc2cccn2-c2ncccn2)cc1 (centres undefined),39.5,87.5% (active)
Cc1nc2ccccn2c1/C(O)=C1\C(=O)C(=O)N(CCN2CCOCC2)C1c1ccncc1 (centres undefined),26.2,58.1% (inactive)
COc1cc(/C=C(\NC(=O)c2ccccc2)C(=O)NC(C(=O)O)c2ccccc2)cc(OC)c1OC (centres undefined),39.8,88% (active)
CC(Oc1cccc(Cl)c1)C(=O)Nc1ccc(N2CCOCC2)cc1N1CCOCC1 (centres undefined),33.2,73.5% (inactive)
N#Cc1ccc(C(=O)Nc2cc(-c3ccc(F)cc3)nn2-c2ccccc2)cc1,27.4,60.6% (inactive)
COc1ccccc1N1C(=O)C2C(C(=O)c3ccccc3)=NN(c3ccc(C)cc3)C2C1=O (centres undefined),47.8,106% (active)
O=C(CCCCCNC(=O)N1CCn2c1nc1ccccc12)N[C@@H](Cc1ccccc1)C(=O)O,32.6,72.2% (inactive)
CCn1cnc2c1c(=O)n(Cc1cccc([N+](=O)[O-])c1)c(=O)n2Cc1ccccc1,64.1,142% (active)
O=C(CSc1nc(=O)n(CCN2CCOCC2)c2c1CCCC2)Nc1cccc([N+](=O)[O-])c1,47.7,106% (active)
O=C(COc1ccc([N+](=O)[O-])cc1)Nc1cccc(C(=O)Nc2ccccc2C(=O)O)c1,27.7,61.3% (inactive)
O=C1CC(NS(=O)(=O)c2ccc3ccccc3c2)CN1c1ccccc1 (centres undefined),31.7,70.2% (inactive)
COc1ccc2c(c1)c(=O)c(C(=O)c1ccc(F)cc1)cn2CC(=O)Nc1ccc(F)cc1,48.8,108% (active)
O=C(OCC1OC(Oc2ccc(O)cc2)C(O)C(O)C1O)c1ccccc1 (centres undefined),9.83,21.8% (inactive)
O=C(COc1coc(CN2CCc3ccccc3C2)cc1=O)Nc1ccc(F)cc1F,44.3,98.2% (active)
COC(=O)c1sc(N2C(=O)C(=O)/C(=C(/O)c3ccc(C)cc3)C2c2ccco2)nc1C (centres undefined),37.7,83.5% (inactive)

# — PubChem BioAssay AID504452 (The Scripps Research Institute Molecular Screening Center, 2011)
